hDAT+cocaine = modulates human dopamine transporter uptake under cocaine. Q01959. LLC-PK1 hDAT cells, [14C]-dopamine uptake with cocaine IC80; actives deviate in either direction. B-score at 10 µM. hit rate 1.3% among 110,000. AID 449768;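 active = Z score or B-score, a plate-position-corrected score, falls beyond the plate's 99.7% confidence bounds, in either direction; inactive = both scores lie inside the 99.7% bounds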
S1P2 agonist = agonists of human S1P2 receptor; hit rate 0.46% among 97,000; O95136; S1P2-expressing cell line, agonist reporter read-out; activation, % at 4.5 µM; in the data active = activation above about 16%
S1P2 antag = antagonists of human S1P2 receptor; cell-based S1P2 antagonist assay, inhibition at 5 uM; hit rate 0.21% among 97,000; O95136; AID 736; inhibition, % at 5 µM; in the data active = inhibition above about 45%;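 note: CRE beta-lactamase reporter cells expressing human S1P2 stimulated with S1P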
GALR2 antag = blocks the human galanin receptor 2 | GALR2-expressing cells, antagonist mode | inhibition, % at 4 µM | hit rate 0.39% among 140,000; in the data active = inhibition above about 27%;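 note: cells stimulated with galanin 1-16 at roughly its EC80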
Target sequence (O43603 whole entry, looked up): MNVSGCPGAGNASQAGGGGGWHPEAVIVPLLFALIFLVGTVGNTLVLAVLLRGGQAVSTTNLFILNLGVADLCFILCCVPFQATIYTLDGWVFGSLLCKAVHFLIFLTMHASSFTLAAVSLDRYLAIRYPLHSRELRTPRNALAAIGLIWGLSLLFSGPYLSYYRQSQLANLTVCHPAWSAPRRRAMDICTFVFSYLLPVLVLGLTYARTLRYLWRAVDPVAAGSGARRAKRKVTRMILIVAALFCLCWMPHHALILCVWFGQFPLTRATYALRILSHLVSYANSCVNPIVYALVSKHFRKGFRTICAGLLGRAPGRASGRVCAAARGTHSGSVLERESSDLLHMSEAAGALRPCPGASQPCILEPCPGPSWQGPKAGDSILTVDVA
GALR2 ag = GALR2 (human) receptor agonism; O43603; GALR2-expressing cells, agonist activation read-out; activation, % (concentration not given with the values); hit rate 0.48% among 140,000; in the data active = activation above about 5%, passing the limit was not always enough
Of the large screens only hits and unclear results are named; the others gave an inactive call. An excerpt weighted towards active compounds, which were near 2.1% of everything screened.

N#Cc1c(NCCN)nc(-c2ccco2)c2c1CCCC2	S1P2 agonist 20
Cc1noc2ncnc(Oc3ccc(F)cc3)c12	none
Cc1ccccc1OCC(=O)Nc1ccc(N2CCN(S(C)(=O)=O)CC2)cc1	hDAT+cocaine -8.1
CC1CN(Cc2cc(=O)n3ccsc3n2)CC(C)O1 (configuration not stated)	none
O=c1c2ccccc2nnn1CSc1nnc(COc2ccc(Cl)cc2)n1Cc1ccco1	none
CCOCC(=O)Nc1nnc(COC)s1	none
Cc1c(Cc2ccccc2)c(=O)oc2c(CN(C)C)c(O)c(Cl)cc12	GALR2 ag 8.3 (no result: S1P2 agonist, S1P2 antag)
CCn1c2ccccc2c2nc3cc(OC)c(OC)cc3nc21	S1P2 agonist 23
COc1ccc(-n2nnnc2SCc2nc3ccccc3s2)cc1	hDAT+cocaine 4.1
COc1cc(/C=C/C(=O)O)ccc1OCc1ccccc1C#N	none (no result: hDAT+cocaine, S1P2 agonist, S1P2 antag)
COC(=O)c1sccc1NC(=O)CN(C)NS(=O)(=O)c1ccc(Cl)cc1	none
CC(=O)Nc1cccc(Oc2ncnc3scc(-c4ccc(C)cc4)c23)c1	none (no result: hDAT+cocaine, S1P2 agonist, S1P2 antag)
CC1(C)Cc2c(C#N)c(OCC(=O)c3ccc(Cl)cc3)nc(-c3ccco3)c2CO1	hDAT+cocaine -2.4
O=C(Nc1ccc(-c2nc3ccc(NC(=O)c4cccs4)cc3[nH]2)cc1)c1cccs1	GALR2 antag 28.5
COc1ccc(NC(=O)c2ccccc2NC(=O)C2CCCO2)cc1 (configuration not stated)	hDAT+cocaine -9
CC1=NN(C(=O)COc2ccc(C)c(C)c2)C(O)(c2ccccc2)C1 (configuration not stated)	none (no result: hDAT+cocaine, S1P2 agonist, S1P2 antag)
COc1ccc2c(c1)c(=O)oc1cc(OCC(=O)N3CCCC(C)C3)ccc12 (configuration not stated)	hDAT+cocaine -2.5
COCc1c(Br)c(C)[nH]c(=O)c1C#N	hDAT+cocaine 1.6
N=c1c(C(=O)NCC2CCCO2)cc2c(=O)n3ccccc3nc2n1Cc1cccnc1 (configuration not stated)	GALR2 ag 5.8 (no result: S1P2 agonist, S1P2 antag)
CC(C)NCCOCCOc1ccccc1F	none (no result: hDAT+cocaine)
CC(C)OCC1CC(CC(=O)NC(=S)Nc2cccc([N+](=O)[O-])c2)C(=O)O1 (configuration not stated)	S1P2 agonist 47
Cc1ccc(NC(=O)c2ccc(Cn3cc([N+](=O)[O-])cn3)cc2)c(C)c1	none (no result: hDAT+cocaine, S1P2 agonist, S1P2 antag)
Cc1nn(-c2ccccc2)c(Cl)c1/C=N/Nc1nc2ccccc2[nH]1	GALR2 ag 5.5 (no result: hDAT+cocaine, S1P2 agonist, S1P2 antag)
COc1ccc(Cn2nnnc2C(c2ccc(N(C)C)cc2)N2CCC(C)CC2)cc1 (configuration not stated)	hDAT+cocaine 2
CCCCn1c(=NC(=O)c2ccc3c(c2)OCO3)c(C#N)cc2c(=O)n3cccc(C)c3nc21	none
c1ccc2c(c1)[nH]c1c(N3CCSCC3)ncnc12	S1P2 antag 48, GALR2 antag 32 (no result: hDAT+cocaine)
O=c1c(=O)n(O)c2ccccc2n1O	none
CCOc1ccc(NC(=O)CN(C)c2ccc(S(=O)(=O)N(C(C)C)C(C)C)cn2)cc1OCC	none
CCSc1ccc(-c2nn(-c3ccccc3)cc2/C=C(/C#N)C(=O)NCCCOC)cc1	GALR2 ag 5.9 (no result: hDAT+cocaine, S1P2 agonist, S1P2 antag)
C=CCNC(=O)/C(C#N)=C\c1cc(Cl)c(O)c(OCC)c1	none (no result: hDAT+cocaine, S1P2 agonist, S1P2 antag)
Cc1ccc(CNC(=O)CCNC(=O)c2ccco2)cc1	S1P2 agonist 869
CC(C)C(C(=O)NCc1ccco1)N(C(=O)CNS(=O)(=O)c1ccccc1)C1CCCC1 (configuration not stated)	none
Clc1ccc(OCc2nnc(SCCN3CCCCC3)n2Cc2ccco2)cc1	hDAT+cocaine 3.25 (no result: S1P2 agonist, S1P2 antag)
CCCNC(=O)c1c(N)n(-c2ccc3c(c2)OCO3)c2nc3ccccc3nc12	none
CCOc1ccc(N=c2oc3cc(O)ccc3cc2C(=O)NCC2CCCO2)cc1 (configuration not stated)	none
O=C(NCC1CCN(c2ccc(S(=O)(=O)N3CCOCC3)cc2)CC1)c1ccc(Cl)cc1	none
O=c1c2ccccc2oc2cc(C#CC3(O)CCCCC3)ccc12	hDAT+cocaine 2.24 (no result: S1P2 agonist, S1P2 antag, GALR2 antag, GALR2 ag)
O=C(COC(=O)c1cc(-c2cccc3ccccc23)nc2ccccc12)NC1CCS(=O)(=O)C1 (configuration not stated)	none (no result: hDAT+cocaine, S1P2 agonist, S1P2 antag)
CC(C)(C)OC(=O)N[C@@H](Cc1ccccc1)c1nnc(S(=O)(=O)Cc2ccccc2)o1	GALR2 antag 35
c1ccc(-c2c3ccccc3nc3[nH]c4ccccc4c23)cc1	GALR2 ag 5.0 (no result: S1P2 agonist, S1P2 antag)
Cc1cc(NC(=O)CSCC(=O)N(c2cccc(Cl)c2)C(C(=O)NC2CCCCC2)c2ccc(O)c(O)c2)no1 (configuration not stated)	none (no result: hDAT+cocaine, S1P2 agonist, S1P2 antag)
Cc1ccc(CC(=O)NCc2ccc3c(c2)OCO3)cc1	none
Cc1[nH]c2ccccc2c1[C@H]1[C@@H](CC#N)C1(C)C	none
CCNC(=S)NN(c1ccccc1)c1ccccc1	none
CCCCn1c(SCC(=O)N2CCOCC2)nnc1-c1cccs1	none
COc1cc2c(cc1OC)C1=C(C#N)CN(C3CCCCC3)CN1CC2	S1P2 agonist 20
Cc1cc(C)n(-c2nc(Nc3ccccc3C(F)(F)F)nc(-n3nc(C)cc3C)n2)n1	S1P2 antag 59
O=C(c1ccc(Br)o1)N1CCN(c2ccccn2)CC1	hDAT+cocaine 2.45
N=c1n(CCO)c2ccccc2n1CCOc1ccc(Cl)cc1Cl	hDAT+cocaine 2.97
O=C(CSc1nc2ccccc2c(=O)n1-c1ccc(F)cc1F)c1c[nH]c2ccccc12	none (no result: hDAT+cocaine, S1P2 agonist, S1P2 antag)
COc1ccc(NC(=O)CSc2nc(N)c(C#N)cc2C#N)cc1	none
CCn1c(SCC(=O)c2ccc(O)c(O)c2)nnc1-c1ccc(C)cc1	none
C#Cc1ccc(C(=O)Nc2cc(C(N)=O)ccc2N2CCOCC2)cc1	none
CCN(Cc1cc2cc(OC)ccc2[nH]c1=O)C(=O)Cc1ccc(OC)cc1	hDAT+cocaine -3.21
N=c1c(C(=O)NCc2ccc(F)cc2)cc2c(=O)n3ccccc3nc2n1Cc1cccnc1	S1P2 agonist 20.8
Cc1nn(Cc2ccc(F)cc2)c(C)c1NC(=O)c1cnn2c1NC(c1cccs1)CC2C(F)(F)F (configuration not stated)	hDAT+cocaine 2.9
Cc1nn(C)c(C)c1S(=O)(=O)N1CCC(C(=O)NC2CCCCC2)CC1	none
COc1ccc(C)cc1N(C(=O)CNC(=O)c1ccco1)C(C(=O)NC1CCCC1)c1cccnc1 (configuration not stated)	none
CC(C)n1c(=NC(=O)c2ccco2)c(C#N)cc2c(=O)n3ccccc3cc21	GALR2 ag 6.3 (no result: hDAT+cocaine, S1P2 agonist, S1P2 antag)

Compound activity as filed in PubChem.
